From paper PMC7819943, “Rice protein-binding microarrays: a tool to detect cis-acting elements near promoter regions in rice” come the findings set out here.

In all, about 68,000 sequences were measured (“fluorescence intensity (a.u.)”: median about 9,100, highest 2% from about 16,000 on). This excerpt belongs to a sample that is enriched for the highest values.

Chain of OsWRKY34 (Q0JBA9 entry or part of it): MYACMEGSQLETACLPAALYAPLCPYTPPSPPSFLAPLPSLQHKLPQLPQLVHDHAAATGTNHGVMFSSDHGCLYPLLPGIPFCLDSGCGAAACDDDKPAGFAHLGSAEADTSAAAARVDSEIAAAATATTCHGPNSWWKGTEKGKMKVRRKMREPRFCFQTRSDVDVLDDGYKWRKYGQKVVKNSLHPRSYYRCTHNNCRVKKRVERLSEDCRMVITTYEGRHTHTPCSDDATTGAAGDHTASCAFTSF

For the experiment, the target named is OsWRKY34 (Oryza sativa, UniProt Q0JBA9 1-250). Briefly: protein-binding microarray (RPBM); PBS, 2% BSA, 51.3 ng/ul salmon testes DNA, 50 uM zinc acetate, 200 nM TF, 25 C, 1 h; high values mean tight binding. The note with it: protein: recombinant; tags: N-terminal polyhistidine and DsRed monomer fusion (pET32a); label: CyDye5-dUTP incorporated in the synthesized complementary strand; 3' TTTTT single-stranded linker to array surface; dsDNA, one strand shown. The procedure, abridged:
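Transcription factors were each fused at the N-terminus to a polyhistidine tag plus DsRed and expressed in E. coli BL21-CodonPlus before Ni–NTA purification. Binding to a double-stranded custom Agilent array was carried out with 200 nM protein at 25 °C for 1 h in PBS, 2% BSA, salmon testes DNA and 50 µM zinc acetate. The binding signal is per-feature fluorescence intensity, in arbitrary units, on an Axon 4000B scanner.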
As to “TTTCTCTTTGCACCCTAGCCTCATGTTCTTCTTCTTCCTCCGGAGTCACCTAGTGCAG”, the binding signal is 8680 fluorescence intensity (a.u.).
To “ATTTTGCATGGGGCATGTGTGAAGTGTCCTACTAAATTTTCGGAGTCACCTAGTGCAG” belongs 9350 fluorescence intensity (a.u.).
As to “TCAAAATATTTGACACCGTTGACTTTTTAGGACGTGTTTACGGAGTCACCTAGTGCAG”, the binding signal is 24900 fluorescence intensity (a.u.).
Turning to “GGGTTTTTTATATACTGGTAAATATTCGCTACCGTATTCGCGGAGTCACCTAGTGCAG”, the binding signal is 9130 fluorescence intensity (a.u.).
Turning to “GTTGGTGGTGGTGGTGGAGGAGGCGGTGGTGGGATCGATGCGGAGTCACCTAGTGCAG”, the binding signal is 23900 fluorescence intensity (a.u.).
With “TCATTATGGTGTTTCTTAATTGCTTTTTTCTTTTTATTATCGGAGTCACCTAGTGCAG”, the binding signal was 8300 fluorescence intensity (a.u.).
To “TCAGCAATCTCTCTTTCTACTAGGGTCTCTTCTACCAGCGCGGAGTCACCTAGTGCAG” belongs 8070 fluorescence intensity (a.u.); to “GCCTCGTTTCCATCTCCGCCGCGCTCGCCGCGTTCACACTCGGAGTCACCTAGTGCAG”, 11400 fluorescence intensity (a.u.).
Turning to “GGGGATTTGGGGAGACTTTTGGAGGGGAGGAGAGAGGGCGCGGAGTCACCTAGTGCAG”, the binding signal was 19700 fluorescence intensity (a.u.).
To “GAATCATGTGCTATCTCGTTAATTATCTGCTCTTTTAGCTCGGAGTCACCTAGTGCAG” belongs 9000 fluorescence intensity (a.u.); to “CTAGGGTTAGGGGTTTGGGTGGGGAAATTTTCACGAGGGACGGAGTCACCTAGTGCAG”, 14600 fluorescence intensity (a.u.); to “TCAACCATAATCACTAGTGTCACAAACACCTTGAAATTCACGGAGTCACCTAGTGCAG”, 8120 fluorescence intensity (a.u.).
In the case of “TTACTACTGCATTATCAAGTGTATCTTGCCATGTACTTCCCGGAGTCACCTAGTGCAG”, the binding signal is 12100 fluorescence intensity (a.u.).
For “TTTGGGGTGTGTTTTTGTCTAGAGGTAAAGTTTTTAAAGTCGGAGTCACCTAGTGCAG”, the binding signal was 10600 fluorescence intensity (a.u.).
To “CACCAAGCATGTCCATGACCTTGCACTCTTGGCTCACTCGCGGAGTCACCTAGTGCAG” belongs 8030 fluorescence intensity (a.u.); to “GAGGTGGTGGTGGTGGTGGTGGATGGCGCCCTGCTTTGACCGGAGTCACCTAGTGCAG”, 23500 fluorescence intensity (a.u.).
Regarding “AAATCTGTAGCCCGCTGCTTTTCTCTCTCCTTATTTATCTCGGAGTCACCTAGTGCAG”, the binding signal is 11200 fluorescence intensity (a.u.).
“GCCTACTTAAATTACATTTCCGCACCCACACCACACACACCGGAGTCACCTAGTGCAG”: the binding signal is 11400 fluorescence intensity (a.u.).
Turning to “CTTGGTTTCTTGTTGTGCAACTCTCGTCGTCTCGTTCATCCGGAGTCACCTAGTGCAG”, the binding signal is 11500 fluorescence intensity (a.u.).
Regarding “CATATCCGTTTTTGCTCGGGTGGGCTGGGTTAGGGACTCACGGAGTCACCTAGTGCAG”, the binding signal is 19000 fluorescence intensity (a.u.).
With “CGGTAGGGCGAGCACGGGTGGGGTTGGTGGTGATTTTTTTCGGAGTCACCTAGTGCAG”, the binding signal was 20800 fluorescence intensity (a.u.).
As to “ACCTTTGCTCACGATCCCAATGGCTTTAATTATGTACCACCGGAGTCACCTAGTGCAG”, the binding signal was 8830 fluorescence intensity (a.u.).
To “CCACTCACCACGCGCGCTGCCCGCTTGCCTCCTCTGCCCACGGAGTCACCTAGTGCAG” belongs 10200 fluorescence intensity (a.u.); to “ATGACGTCCAAAGCTTCACCTTTTTTTTTATATATAAACCCGGAGTCACCTAGTGCAG”, 8260 fluorescence intensity (a.u.).
As to “CCTCGCCGTCGCCGGTCCTCGTCTCCTCCTCTATCTATATCGGAGTCACCTAGTGCAG”, the binding signal is 8600 fluorescence intensity (a.u.).
